Measurements published in publication PMC4336329 (PLoS ONE, 2015).
Among all 310,000 compounds or so, about 2,200 (0.71%) showed an effect of 50% or more. The effect is printed as a negative number. What follows is part of a selection rich in strong results, with near analogues and random picks from the rest.

biological target: human ether-à-go-go-related gene (hERG) potassium channel (human, UniProt Q12809); experiment: primary screen, population patch clamp on CHO cells stably expressing hERG; higher = less effect of the substance
Sequence (Q12809 whole entry, looked up): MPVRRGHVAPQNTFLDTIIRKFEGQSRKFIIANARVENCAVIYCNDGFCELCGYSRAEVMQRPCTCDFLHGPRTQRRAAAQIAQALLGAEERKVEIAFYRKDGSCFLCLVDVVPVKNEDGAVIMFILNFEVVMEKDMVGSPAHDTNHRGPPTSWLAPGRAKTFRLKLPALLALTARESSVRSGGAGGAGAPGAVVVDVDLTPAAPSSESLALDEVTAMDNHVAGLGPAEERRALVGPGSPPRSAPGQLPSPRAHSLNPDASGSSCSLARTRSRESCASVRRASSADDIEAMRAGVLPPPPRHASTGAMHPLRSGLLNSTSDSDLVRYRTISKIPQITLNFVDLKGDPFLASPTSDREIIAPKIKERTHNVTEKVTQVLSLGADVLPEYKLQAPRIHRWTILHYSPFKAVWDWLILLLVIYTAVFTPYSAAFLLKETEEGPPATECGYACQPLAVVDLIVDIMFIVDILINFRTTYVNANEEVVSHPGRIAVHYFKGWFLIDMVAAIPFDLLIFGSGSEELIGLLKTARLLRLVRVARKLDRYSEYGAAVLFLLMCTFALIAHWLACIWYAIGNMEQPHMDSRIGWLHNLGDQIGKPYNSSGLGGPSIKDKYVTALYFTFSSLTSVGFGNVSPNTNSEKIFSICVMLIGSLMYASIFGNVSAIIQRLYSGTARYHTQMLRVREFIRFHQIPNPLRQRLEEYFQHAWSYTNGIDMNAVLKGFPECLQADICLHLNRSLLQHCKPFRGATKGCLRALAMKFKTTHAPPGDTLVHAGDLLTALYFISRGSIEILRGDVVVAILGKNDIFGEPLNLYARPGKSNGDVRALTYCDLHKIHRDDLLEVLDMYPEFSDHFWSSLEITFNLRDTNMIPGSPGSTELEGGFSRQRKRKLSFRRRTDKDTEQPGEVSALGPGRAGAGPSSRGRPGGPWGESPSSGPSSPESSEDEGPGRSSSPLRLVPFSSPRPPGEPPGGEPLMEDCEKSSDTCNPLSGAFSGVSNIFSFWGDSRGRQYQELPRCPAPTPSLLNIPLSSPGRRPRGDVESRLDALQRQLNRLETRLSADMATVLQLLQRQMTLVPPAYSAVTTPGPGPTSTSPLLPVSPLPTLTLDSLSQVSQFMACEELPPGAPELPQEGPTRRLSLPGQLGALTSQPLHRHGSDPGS

In order of rising “hERG current change (%, negative = inhibition) at 1uM” value:
1. CN(C)c1ccc(N=C/C=C2\N(C)c3ccccc3C2(C)C)cc1  -84.7%
2. CN1/C(=C\C=Nc2ccc3ccccc3c2)C(C)(C)c2ccccc21  -75.1%
3. CN1/C(=C\C=Nc2ccccc2)C(C)(C)c2ccccc21  -65%
4. Cc1ccccc1N=C/C=C1\N(C)c2ccccc2C1(C)C  -51.2%
5. Cc1c(N=C/C=C2\N(C)c3ccccc3C2(C)C)c(=O)n(-c2ccccc2)n1C  -15.5%
6. COc1ccc(S(=O)(=O)NCCc2csc(-c3cccnc3)n2)cc1  -9.72%
7. Cc1c(N=C/C=C2/N(C)c3ccccc3C2(C)C)c(=O)n(-c2ccccc2)n1C  -5.46%
8. COc1cccc(-c2nc(CS(=O)(=O)CC(=O)NCCCN3CC(C)CC(C)C3)c(C)o2)c1 (stereo not shown)  -5.41%
9. O=C(NCc1ccncc1)c1nc(-c2cccs2)no1  -0.652%
10. COc1cccc(-n2c(Cc3cc(=O)[nH]c(=O)[nH]3)nnc2SC(C)C)c1  2.56%
11. CN1/C(=C\C=C(C#N)C#N)C(C)(C)c2ccccc21  2.94%
12. CN1/C(=C\C=O)C(C)(C)c2ccccc21  3.65%
13. O=S(=O)(c1ccc(NC(=S)NCCc2ccccc2)cc1)N1CCOCC1  3.71%
14. CN1/C(=C/C=N/n2cnnc2)C(C)(C)c2ccccc21  7.04%
15. CN(C)S(=O)(=O)c1ccc2nnn(O)c2c1  7.89%
16. CN1/C(=C/C=C(C#N)C#N)C(C)(C)c2ccccc21  10.9%
17. CCCn1c2ccccc2c2cnn(CC(=O)NC3CCCC(C)C3C)c(=O)c21 (stereo not shown)  11.4%
18. CCNC(=O)c1ccc(CSc2nc3ccccc3s2)cc1  11.4%
19. Cc1cccc(C)c1Nc1nnc(SCC(=O)c2ccc(Br)s2)s1  12.4%
20. CO/N=C/C=C1/N(C)c2ccccc2C1(C)C  12.5%
21. CCC(C)(C)NC(=O)C(c1ccco1)N(C(=O)Cn1nnc2ccccc21)c1ccc2c(c1)OCO2 (stereo not shown)  13.9%
22. CN(/N=C/c1ccc(Cl)cc1)c1ncc(Cl)cc1C(F)(F)F  14.6%
23. CN1/C(=C\C=N\O)C(C)(C)c2ccccc21  14.7%
24. CCCN(CCC)S(=O)(=O)c1ccc(NC(=O)c2cc(C(=O)OC)cc([N+](=O)[O-])c2)cc1  16.7%
25. N#Cc1nc(-c2ccc(Cl)cc2)oc1NCc1ccco1  18.1%
